The campaign covered roughly 2,300 compounds. About 790 (34%) were called active. No rule for the calls is given here. This is one part of the list. Results with a measured potency or affinity are listed apart.
Test: THP-1 cell cytotoxicity, dose response, cytotoxicity control for non-replicating M. tuberculosis project (AID 489025)
Conditions: THP-1 cell viability; series mostly up to 40 µM

| Structure (SMILES) | outcome |
| --- | --- |
| O=C(COc1cccc2ccccc12)Nc1nc2ccccc2[nH]1 | inactive |
| CCCN(Cc1nnc(-c2ccccc2Cl)o1)C(=O)c1cc([N+](=O)[O-])cc([N+](=O)[O-])c1 | inactive |
| COc1ccc(CCOC(=O)c2ccc(N)c([N+](=O)[O-])c2)cc1 | inactive |
| Cc1ccc(OCC(=O)Nc2ccc([N+](=O)[O-])cc2)cc1 | inactive |
| COc1ccc(C(=O)COC(=O)COc2ccc(C)c(C)c2)cc1 | inactive |
| CC(C)CN(Cc1c(O)ccc2ccccc12)CC(C)C | inactive |
| Cn1c(=O)c2c(=O)cc(NNC(=O)CC#N)[nH]c2n(C)c1=O | inactive |
| O=C(C/C=N\OCc1ccc([N+](=O)[O-])cc1)Nc1ccccc1 | inactive |
| CN(CC(=O)Nc1ccc(Cl)cc1)C1CCCCC1 | inactive |
| Cc1ccc(CO/N=C/c2c(O)cc(C)oc2=O)cc1 | inactive |
| CS(=O)(=O)Nc1cccc2cccnc12 | inactive |
| Cc1cc(C)n2nc(S(=O)(=O)Nc3c(Cl)cccc3Cl)nc2n1 | inactive |
| CCSc1nc(O)c(C2OC(=O)c3c2ccc(OC)c3OC)c(=O)n1-c1ccccc1 (stereo not given) | inactive |
| COc1cc(C=O)ccc1OCCCCOc1ccccc1[N+](=O)[O-] | inactive |
| COc1cc(/C=C/c2ccc3c([N+](=O)[O-])cccc3n2)ccc1OCC(=O)O | inactive |
| C=CCN(CC=C)CC(=O)Nc1ccc(S(N)(=O)=O)cc1 | inactive |
| O=C(OCc1ccc([N+](=O)[O-])cc1)c1ccc2ccccc2n1 | inactive |
| N#CC(C(=O)Nc1ccccc1)=C1Nc2ccccc2N1 | inactive |
| CSCCC(=O)N1CCCC(CNC(=O)c2ccc(-c3ccccc3)cc2)C1 (stereo not given) | inactive |
| Cc1[nH]n(S(=O)(=O)Cc2ccccc2)c(=O)c1N=Nc1ccccc1Cl | inactive |

| Structure (SMILES) | outcome |
| --- | --- |
| O=C(N/N=C/C=C/c1ccccc1)c1ccncc1 | inactive |
| O=C(NN=C(Cc1ccccc1)Cc1ccccc1)c1ccncc1 | inactive |
| CN1/C(=C\C=N\NC(=O)c2cccnc2)C(C)(C)c2ccccc21 | inactive |
| CCOC(=O)N1CCC(NC(=O)C2CCN(c3nc(-c4ccc(OC)cc4)no3)CC2)CC1 | inactive |
| CCOC(=O)C1CCCN(Cc2nc(Cc3ccccc3Cl)no2)C1 (stereo not given) | inactive |
| CCCNC(=O)OCC12CC3CC(CC(C3)C1)C2 | inactive |
| O=C(CCCOc1ccccc1)OCn1nnc2ccccc2c1=O | inactive |
| COc1ccccc1N1CCN(C(=O)CCn2c(=O)[nH]c3ccsc3c2=O)CC1 | inactive |
| Cc1ccc(C(=O)COC(=O)c2cccs2)cc1 | inactive |
| Cc1ccc(C(=O)CCC2CCCC2=O)cc1 (stereo not given) | inactive |
| COc1ccc(-c2[nH]ncc2CN2CCCCCCC2)c(OC)c1 | inactive |
| O=C(Nc1ccc(F)cc1F)c1cc2ccccc2oc1=O | inactive |
| CC(C)Cc1cc(C(=O)Nc2ccc(F)cc2F)no1 | inactive |
| CCCNC(=O)NC(=O)COc1ccc(-c2ccc(C#N)cc2)cc1 | inactive |
| O=C(COc1ccc(-c2ccccc2)cc1)Nc1cccnc1 | inactive |
| O=C(NC(=S)Nc1ccc(F)cc1)C1CCCCC1 | inactive |
| CC1=CN2C(=N)/C(=C/c3ccc([N+](=O)[O-])o3)C(=O)N=C2S1 | inactive |
| CN(/N=C/c1ccc([N+](=O)[O-])o1)c1ccccc1 | inactive |
| CC(C)[C@H](NC(=O)c1ccc(Br)cc1)C(=O)NC1CCCCC1 | inactive |
| c1ccc(Nc2nc(-c3ccccn3)cs2)cc1 | inactive |

| Structure (SMILES) | outcome |
| --- | --- |
| COc1ccc(CCNc2nc(-c3ccccn3)cs2)cc1OC | inactive |
| CN1CCN(c2cc3c(cc2F)c(=O)c(C(=O)O)cn3CCF)CC1 | inactive |
| S=C1NC2(CCCC2)N=C1c1ccccc1 | inactive |
| CCOC(=O)c1csc(-c2snnc2C)n1 | inactive |
| COc1ccc(COC(=O)CCNC(=O)c2ccc(Cl)cc2)cc1 | inactive |
| COC(=O)COc1cccc(NC(=O)c2ccc(Cl)cc2)c1 | inactive |
| CC(C)N1CCc2c(sc(NC(=O)CCS(=O)(=O)c3ccccc3)c2C#N)C1 | inactive |
| CNC(=O)COC(=O)c1ccc(-c2nc3ccccc3s2)s1 | inactive |
| O=C(COc1ccc2ccccc2c1)NNC(=O)c1cccs1 | inactive |
| Clc1cccc(CNCCNCc2cccc(Cl)c2)c1 | inactive |
| Cc1cc(Cl)ccc1OCCCC(=O)NO | inactive |
| CC(Cc1cccs1)NC(=O)c1cccc(Cl)c1 (stereo not given) | inactive |
| Cc1ccc(NC(=O)COc2ccc3c(c2)CCC3)nc1 | inactive |
| CCOC(=O)COc1cc(O)c2c(=O)cc(-c3ccccc3)oc2c1 | inactive |
| COc1ccc(N2C(=O)C(F)(F)C2c2cccc(F)c2)cc1 (stereo not given) | inactive |
| COCCNC(=O)CC(=O)N/N=C/c1cccc(C(=O)OC)c1 | inactive |
| Cc1cc(C(=O)N/N=C/c2cccc(Cl)c2Cl)no1 | inactive |
| COC(=O)COc1cccc(/C=N/NC(=O)CCSc2ccccc2)c1 | inactive |
| NC(=O)N/N=C\c1cc(Br)ccc1O | inactive |
| Clc1ccccc1CSc1nnc([C@@H]2CCCN2)o1 | inactive |

— PubChem BioAssay AID489025 (Southern Research Specialized Biocontainment Screening …, 2010)
